In PubChem BioAssay (EPA / NIEHS):
Activity calls are given as the source filed them. Rule for the calls: active = hit-call score of the fitted dose curve at least 0.9, where 1 is the maximum; inactive = score below 0.9.

experiment: ATG_FoxO_CIS: Attagene CIS-FACTORIAL HepG2 Assay for human Forkhead box O (FoxO) (AID 2282943); conditions: HepG2 Attagene cis-reporter, FoxO element, mRNA; actives raise or lower the signal
Procedure: ATG_CIS is a cell-based, multiplexed-readout assay that uses HepG2, a human liver cell line, with measurements taken at 24 hours after chemical dosing in a 24-well plate.ATG_FoxO_CIS is one of 52 assay component(s) measured or calculated from the ATG_CIS assay. It is designed to make measurements of mRNA induction, a form of inducible reporter, as detected with fluorescence intensity signals by Reverse transcription polymerase chain reaction (RT-PCR) and Capillary electrophoresis technology.Data from the assay component ATG_FoxO_CIS was analyzed into 1 assay endpoint. This assay endpoint, ATG_FoxO_CIS, was analyzed with bidirectional fitting relative to DMSO as the negative control and baseline of activity. Using a type of inducible reporter, measures of mRNA for gain or loss-of-signal activity can be used to understand the reporter gene at the transcription factor-level as they relate to the gene FOXO1 and FOXO3. Furthermore, this assay endpoint can be referred to as a primary readout, because this assay has produced multiple assay endpoints where this one serves a reporter gene function. To generalize the intended target to other relatable targets, this assay endpoint is annotated to the dna binding intended target family, where the subfamily is forkhead box protein.
Human liver HepG2 cells are transiently transfected with multiple reporter transcription units (MRTUs) in 6-well plates using FuGene 6 reagent (Roche; 3 ml FuGene/1 mg DNA). The MRTU constructs are regulated by a cis-regulating element (promoter). […] A major difference between the CIS and TRANS system is that in CIS activities of endogenous TFs are measured, whereas the TRANS assay evaluates changes in activities of exogenous, chimeric NR-Gal4 proteins. […] At the end of 24 hour incubation, total RNA was isolated using TriZol reagent (Invitrogen). The isolated RNA is then reverse-transcribed using oligo(dT) primer and Mo-MLV reverse transcriptase (Invitrogen) with DNAse I (Ambion) treatment for 30 min. The one-tenth of the produced cDNA was amplified by PCR using Taq DNA polymerase (Invitrogen) and two reporter sequence-specific primers. The PCR products were fluorescently labeled by primer extension with 6-arboxyfluorescein (6-FAM) 5'-labeled reporter sequence-specific primer (2 min at 95 C, 20 s at 68 C and 10 min at 72 C) and these products were digested with 5U of HpaI (New England Biolabs) for 2h at 37 C. The fragments were purified using Qiaquick PCR columns (Qiagen), analyzed on an ABI 3130xL genetic analyzer (Applied Biosystems) with peak positions identified by using a set of X-rhodamine (ROX)-labeled MapMarker1000 molecular weight standards (BioVentures). The raw capillary electrophoresis data was processed using Attagraph software (Attagene).

Q: Which outcome does the source give for `CC1(C)C(=O)NC(=O)NC1=O` here?
A: inactive

Q: For `ClCCCCCCCl`, which outcome is on record?
A: inactive

Q: With `O=S(=O)(O)OOS(=O)(=O)O` as the molecule, how does the outcome read?
A: inactive

Q: With `C=Cc1cccc(CCl)c1` as the molecule, how does the outcome read?
A: inactive

Q: With `CCCCOC(=O)CCC(=O)OCCCC` as the molecule, how does the outcome read?
A: inactive

Q: Which AC50 does the source give for `CC(=O)C=Cc1ccccc1` here?
A: 100 µM (active)

Q: Which outcome does the source give for `O=S(=O)(c1ccccc1)c1ccccc1` here?
A: inactive

Q: With `O=P1(NCCCl)OCCCN1CCCl` (stereo not given) as the molecule, how does the outcome read?
A: inactive

Q: With `CC(C)(C)C(=O)CCl` as the molecule, how does the outcome read?
A: inactive

Q: Which outcome does the source give for `CN1C[C@H](C(=O)N[C@]2(C)O[C@@]3(O)[C@@H]4CCCN4C(=O)[C@H](Cc4ccccc4)N3C2=O)C=C2c3cccc4[nH]cc(c34)C[C@H]21` here?
A: inactive

Q: With `c1ccc(Nc2ccc3ccccc3c2)cc1` as the molecule, how does the outcome read?
A: inactive

Q: Which outcome does the source give for `COc1cc(OC)c(OC)cc1C=O` here?
A: inactive

Q: With `CSc1nc(N=[N+]=[N-])nc(NC(C)C)n1` as the molecule, how does the outcome read?
A: inactive

Q: Which outcome does the source give for `CCC1CCC(=O)O1` (stereo not given) here?
A: inactive

Q: Which outcome does the source give for `Nc1ccccc1C(=O)OCCc1ccccc1` here?
A: inactive

Q: For `CN(C)C(=O)C(c1ccccc1)c1ccccc1`, which outcome is on record?
A: inactive

Q: For `CC(C)(c1cc(Cl)c(O)c(Cl)c1)c1cc(Cl)c(O)c(Cl)c1`, which outcome is on record?
A: inactive

Q: Which AC50 does the source give for `Oc1ccc(C2(c3ccc(O)cc3)c3ccccc3-c3ccccc32)cc1` here?
A: 9.31 µM (active)

Q: For `O=C(CCN1CC1)OCC(CO)(COC(=O)CCN1CC1)COC(=O)CCN1CC1`, which outcome is on record?
A: inactive

Q: For `CCCCCCC1CCOC1=O` (stereo not given), which outcome is on record?
A: inactive

Q: For `CC[N+](=O)[O-]`, which outcome is on record?
A: inactive

Q: With `CCC[N+](=O)[O-]` as the molecule, how does the outcome read?
A: inactive

Q: For `CCOP(=O)(OCC)Oc1ccc([N+](=O)[O-])cc1`, which outcome is on record?
A: inactive

Q: For `O=C(O)CCCc1ccc(N(CCCl)CCCl)cc1`, which outcome is on record?
A: inactive

Q: Which AC50 does the source give for `O=[N+]([O-])C=Cc1ccccc1` here?
A: 33.4 µM (active)

Q: For `COC(=O)COc1ccc(Cl)cc1Cl`, which outcome is on record?
A: inactive

Q: With `C[C@]12CC[C@H](O)C[C@H]1CC[C@@H]1[C@@H]2C[C@@H](O)[C@]2(C)[C@@H](C3=CC(=O)OC3)CC[C@]12O` as the molecule, how does the AC50 read?
A: 8.56 µM (active)

Q: For `CNC(=N[N+](=O)[O-])NCC1CCOC1` (stereo not given), which outcome is on record?
A: inactive

Q: For `O=C(O)c1cc[c]([Hg][Cl])cc1`, which outcome is on record?
A: inactive

Q: With `O=c1c2ccccc2c(=O)c2c1cc(Cl)c1[nH]c3c([nH]c12)c(Cl)cc1c(=O)c2ccccc2c(=O)c13` as the molecule, how does the outcome read?
A: inactive

Q: For `CCNCC`, which outcome is on record?
A: inactive

Q: For `Clc1ccc(-c2ccccc2)cc1`, which outcome is on record?
A: inactive

Q: For `O=C(O)C(Br)Br`, which outcome is on record?
A: inactive

Q: With `CC(C)COP(=O)(OCC(C)C)OCC(C)C` as the molecule, how does the outcome read?
A: inactive

Q: For `CN(N=O)c1ccccc1`, which outcome is on record?
A: inactive

Q: With `Cc1ncc(C[n+]2csc(CCO)c2C)c(N)n1` as the molecule, how does the outcome read?
A: inactive

Q: With `C=CC(=O)OCCCCOC(=O)C=C` as the molecule, how does the AC50 read?
A: 54.7 µM (active)

Q: Which outcome does the source give for `CN(C)N` here?
A: inactive

Q: For `Nc1ccccc1C(=O)Oc1ccc2ccccc2c1`, which AC50 is on record?
A: 147 µM (active)

Q: For `C[N+](=O)[O-]`, which outcome is on record?
A: inactive
